{
  "source": "PubChem BioAssay (Tox21)",
  "note": "Values joined by “and” are separate entries in the source; they are usually repeats but may differ in a detail not shown here. Identical values can stand only once. Results filed as inconclusive are left out. A number with no mark means an inactive call. Active and inactive are the calls of the source. The call rests on the fitted dose curve; in most records, active means well fitted activation curve with a large enough effect in the repeat runs; inconclusive means weak or mixed curves; inactive means no such curve, though single readings can be large or run the other way. On the % scale 0 is the no-effect control and ±100 the full control effect; potency means the concentration at half of the fitted maximal effect.",
  "data": [
    {"target": "Aryl hydrocarbon receptor (Homo sapiens) (UniProt P35869)", "sequence (P35869 whole entry, looked up)": "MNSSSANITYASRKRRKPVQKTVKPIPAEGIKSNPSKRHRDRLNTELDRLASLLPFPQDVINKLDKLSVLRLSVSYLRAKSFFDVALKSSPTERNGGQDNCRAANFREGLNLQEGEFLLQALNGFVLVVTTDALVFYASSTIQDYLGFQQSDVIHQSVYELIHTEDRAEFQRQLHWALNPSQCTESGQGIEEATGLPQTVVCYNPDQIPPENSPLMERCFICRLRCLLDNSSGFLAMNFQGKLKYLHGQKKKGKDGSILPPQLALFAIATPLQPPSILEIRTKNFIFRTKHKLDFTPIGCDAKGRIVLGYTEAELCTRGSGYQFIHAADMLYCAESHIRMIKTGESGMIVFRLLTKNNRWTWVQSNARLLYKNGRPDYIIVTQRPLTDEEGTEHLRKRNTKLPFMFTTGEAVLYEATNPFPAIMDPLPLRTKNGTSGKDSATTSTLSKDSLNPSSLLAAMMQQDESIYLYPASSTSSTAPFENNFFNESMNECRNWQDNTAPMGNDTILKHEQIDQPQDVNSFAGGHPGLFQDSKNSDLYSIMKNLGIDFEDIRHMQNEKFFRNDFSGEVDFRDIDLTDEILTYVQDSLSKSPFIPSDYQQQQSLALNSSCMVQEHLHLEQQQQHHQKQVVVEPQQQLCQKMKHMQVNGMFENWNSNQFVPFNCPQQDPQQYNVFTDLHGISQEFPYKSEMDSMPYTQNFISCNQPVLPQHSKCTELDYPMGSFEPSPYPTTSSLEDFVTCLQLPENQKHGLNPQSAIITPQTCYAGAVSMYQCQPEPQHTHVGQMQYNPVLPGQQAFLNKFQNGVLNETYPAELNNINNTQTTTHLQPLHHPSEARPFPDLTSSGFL", "test": "qHTS assay to identify small molecule that activate the aryl hydrocarbon receptor (AhR) signaling pathway (AID 743085); further: nearly all actives have a fitted effect of over 15% in size;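 on activation: HG2L7.5c1 human HepG2 liver cells with stably integrated DRE-driven firefly reporter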", "conditions": "HepG2 AhR-luc (HG2L7.5c1), luciferase, 24 h; series mostly up to 70.3 µM; activation: at the top concentration", "description": "U.S. Tox21 Program National Center for Advancing Translational Sciences [NCATS] NIH Chemical Genomics Center [NCGC] U.S. Environmental Protection Agency [EPA] National Institutes of Environmental Health Sciences [NIEHS] National Toxicology Program [NTP] U.S. Food and Drug Administration [FDA] Tox21 Assay overview: The Aryl hydrocarbon Receptor (AhR), a member of the family of basic helix-loop-helix transcription factors, is crucial to adaptive responses to environmental changes. AhR mediates cellular responses to environmental pollutants such as aromatic hydrocarbons through induction of phase I and II enzymes but also interacts with other nuclear receptor signaling pathways. A cell based HepG2-AhR-luc assay (HG2L7.5c1 cell line, developed by Dr. Michael S. Denison, University of California at Davis, was used to assess the activation of AhR. HepG2 (human hepatocellular carcinoma) cells were stably transfected with an Ah receptor-responsive firefly luciferase reporter gene plasmid containing 20 dioxin responsive elements and luciferase reporter gene. Increased luciferase activity can be used to identify the compounds that induce AhR activation.\nTox21 Assay Protocol Summary: 4000 cells in 5 uL/well were dispensed into white wall/solid bottom 1536-well plates using a Multidrop Combi (Thermo Fisher Scientific Inc., Waltham, MA) dispenser. After the assay plates were incubated at 37C for 5 h, 23 nL of compound or DMSO vehicle was transferred to the assay plates by a pintool station (Kalypsys, San Diego, CA). The plates were incubated at 37C for 24 hr. After 1 ul/well of CellTiter-Fluor reagent (Promega, Madison, WI) was added into the assay plates using a Flying Reagent Dispenser (FRD) (Aurora Discovery, CA), the assay plates were incubated at 37C for 30 min. The fluorescence intensity in the plates was measured using a ViewLux plate reader (PerkinElmer, Shelton, CT), followed by the addition of 4 uL of ONE-Glo Luciferase Assay reagent (Promega) using an FRD (Aurora Discovery). After the assay plates were incubated at room temperature for 30 min, luminescence intensity was measured using a ViewLux plate reader (Perkin Elmer).", "values": [
      {"smiles": "C[S+](CC[C@H](N)C(=O)O)C[C@H]1O[C@@H](n2cnc3c(N)ncnc32)[C@H](O)[C@@H]1O", "note": "(stereo not given in full)", "activation": "2.83%"},
      {"smiles": "O=C(O)C[C@H](O)C[C@H](O)/C=C/c1c(C2CC2)nc2ccccc2c1-c1ccc(F)cc1", "activation": "0.0335%"},
      {"smiles": "CCCCCCCCCCCCCCCCCCOCC(COP(=O)([O-])OCC[N+](C)(C)C)OC", "note": "(stereo not given)", "activation": "-1.33%"},
      {"smiles": "COc1ccc(/C=N/NC(=O)c2ccncc2)c(C(=O)O)c1OC", "Potency": "11.9 µM (active)"},
      {"smiles": "O=C(O)CCCC/C=C(\\c1ccccc1)c1cccnc1", "activation": "-1.34%"},
      {"smiles": "CC(=O)OCC(=O)[C@@]1(O)CC[C@H]2[C@@H]3CCC4=CC(=O)CC[C@]4(C)C3=CC[C@@]21C", "activation": "3.51%"},
      {"smiles": "O=C1c2ccccc2-c2n[nH]c3cccc1c23", "Potency": "29.8 µM (active)"},
      {"smiles": "CC[C@H](C)C(=O)O[C@H]1CCC=C2C=C[C@H](C)[C@H](CC[C@@H]3C[C@@H](O)CC(=O)O3)[C@H]21", "activation": "-1.59%"},
      {"smiles": "C(=C\\c1ccncc1)/c1ccccc1", "Potency": "23.7 µM (active) and 13.3 µM (active)"},
      {"smiles": "CN1C(=O)C[C@@H](C(=O)N[C@@H](Cc2cnc[nH]2)C(=O)N2CCC[C@H]2C(N)=O)NC1=O", "activation": "-1.13%"},
      {"smiles": "S=C1NC=NC2N=CNC12", "note": "(stereo not given)", "Potency": "30.6 µM (active)"},
      {"smiles": "CC/C=C\\C/C=C\\C/C=C\\C/C=C\\C/C=C\\CCCC(=O)O", "activation": "0.509%"},
      {"smiles": "CCCOC(=O)c1ccccc1O", "activation": "-0.536%"},
      {"smiles": "C[N+](C)(C)CCOP(=O)(O)OP(=O)([O-])OC[C@H]1O[C@@H](n2ccc(N)nc2=O)[C@H](O)[C@@H]1O", "Potency": "inactive"},
      {"smiles": "CCN1\\C(=C/C=C/C=C/c2sc3ccccc3[n+]2CC)Sc2ccccc21", "activation": "-4.33%"},
      {"smiles": "CC(C)C[C@H](NC(=O)[C@@H](COC(C)(C)C)NC(=O)[C@H](Cc1ccc(O)cc1)NC(=O)[C@H](CO)NC(=O)[C@H](Cc1c[nH]c2ccccc12)NC(=O)[C@H](Cc1cnc[nH]1)NC(=O)[C@@H]1CCC(=O)N1)C(=O)N[C@@H](CCCN=C(N)N)C(=O)N1CCC[C@H]1C(=O)NNC(N)=O", "Potency": "inactive"},
      {"smiles": "CN(C)CCC(O)(c1ccccc1)c1ccccc1Cl", "note": "(stereo not given)", "activation": "3.54%"},
      {"smiles": "CCCCCCCCCCCCCCCCCCNC(=O)OC1CCN(C(=O)OC[C@H](COC(=O)N(Cc2cccc[n+]2CC)C(=O)c2ccccc2OC)OC)CC1", "activation": "-0.111%"},
      {"smiles": "C[C@H](O)CN(C)C", "activation": "-0.863%"},
      {"smiles": "CC(C)COC(=O)OCN1C(=O)CN(CCN2CC(=O)N(COC(=O)OCC(C)C)C(=O)C2)CC1=O", "activation": "3.56%"},
      {"smiles": "CCCCCCCCCCCCCCCC(=O)OC[C@H](COP(=O)([O-])OCC[N+](C)(C)C)OC(=O)CCCCCCCCCCCCCCC", "activation": "0.0398%"},
      {"smiles": "Cc1ccc2nc(-c3ccc(N)cc3)sc2c1S(=O)(=O)O", "Potency": "4.26 µM (active)"},
      {"smiles": "NCCO/C=C/[C@H](N)C(=O)O", "activation": "-0.0494%"},
      {"smiles": "O=C(N[C@H](CO)[C@H](O)c1ccc([N+](=O)[O-])cc1)C(Cl)Cl", "activation": "-0.734%"},
      {"smiles": "CN(C)CCc1c[nH]c2ccc(Cn3cncn3)cc12", "activation": "-0.998%"},
      {"smiles": "CC(C)=CCC/C(C)=C/CC/C(C)=C/CC/C=C(\\C)CC/C=C(\\C)CCC=C(C)C", "Potency": "inactive"},
      {"smiles": "NCC(O)CC(=O)O", "note": "(stereo not given)", "activation": "-0.765%"},
      {"smiles": "NCC1CCC(C(=O)O)CC1", "note": "(stereo not given)", "activation": "-1.26% [at 32.5 µM]"},
      {"smiles": "C=CC1=C(C(=O)O)N2C(=O)[C@@H](NC(=O)/C(=N/OCC(=O)O)c3csc(N)n3)[C@H]2SC1", "note": "(stereo in doubt)", "activation": "-0.262% [at 32.5 µM]"},
      {"smiles": "NC(N)=NCC1COC2(CCCCC2)O1", "note": "(stereo not given)", "activation": "0.122% [at 32.5 µM]"},
      {"smiles": "NC(=O)[C@H]1O[C@@H](O)[C@H](O)[C@@H](O)[C@@H]1O", "activation": "-0.308%"},
      {"smiles": "CCCCCCCCCCCCCCCCC(C(=O)O)C(O)(CC(=O)O)C(=O)O", "note": "(stereo not given)", "activation": "-1.49%"},
      {"smiles": "CC12CCC(C[N+](C)(CCC[N+](C)(C)C)C1)C2(C)C", "note": "(stereo not given)", "activation": "-1.32%"},
      {"smiles": "O=C1CC[C@@H](C(=O)N[C@H]2C[C@@H]2c2ccccc2)N1", "activation": "3.85%"},
      {"smiles": "CCOc1ccc(S(=O)(=O)O)c2cccnc12", "activation": "-1.05%"},
      {"smiles": "NS(=O)(=O)c1cc(Cl)c(Cl)c(S(N)(=O)=O)c1", "activation": "-0.114% [at 32.5 µM]"},
      {"smiles": "CCN(CC)CCn1c(=O)c(Cc2ccc(OC)cc2)nc2ccccc21", "activation": "-1.11%"},
      {"smiles": "CC(=NCc1ccccc1)c1ccccc1O", "activation": "2.23%"},
      {"smiles": "CC1(C)C[C@@H]1C(=O)N/C(=C\\CCCCSC[C@H](N)C(=O)O)C(=O)O", "Potency": "inactive"},
      {"smiles": "COc1cccc(-c2ccc(/C=C\\CN3CCCCCC3)cc2Cl)c1", "activation": "-2.1%"}
    ]}
  ]
}
